Test results reported in PubChem BioAssay AID687001 (Broad Institute, 2013).
Potency and affinity values are given separately. Calls of active or inactive are those of the source.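 The calls were made as follows: active = signal-lowering compounds whose fitted half-maximal concentration is at or below twice the top tested dose in every run; inconclusive = runs disagree, flat 30 to 70% inhibition, or poor curve fit; inactive = the rest.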

Target: Protein S100-A4 (Homo sapiens) (UniProt P26447)
Test: human S100A4 peptide interaction inhibition curves – biochemical, fluorescence polarization, cherry-picked hits, dose response (AID 687001)
Conditions: FP, S100A4/TAMRA-myosin IIA peptide binding; series mostly up to 11 µM

Sequence of Protein S100-A4 (Homo sapiens) (P26447 whole entry, looked up): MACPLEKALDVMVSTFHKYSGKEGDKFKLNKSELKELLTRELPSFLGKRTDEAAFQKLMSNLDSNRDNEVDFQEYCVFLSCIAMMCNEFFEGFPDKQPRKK

outcome, inactive:
Cc1ccc(S(=O)(=O)N[C@H]2C=C[C@H](CC(=O)O)O[C@@H]2CO)cc1
C[C@@H]1CN([C@H](C)CO)C(=O)c2ccccc2-c2ccccc2CO[C@H]1CN(C)C(=O)Oc1ccccc1
COc1ccc(C)cc1NC(=O)CN1CCN(c2ccccn2)CC1
CC(C)[C@H](NC(=O)N1CCn2c1nc1ccccc12)C(=O)NCc1ccccc1Cl
CCc1nn2c(=O)cc(COc3ccc(NC(=O)c4ccco4)cc3)nc2s1
O=C1CCc2cc(S(=O)(=O)N3CCCCC3)cc3c2N1CCC3
C[C@@H]1CCCCO[C@H](CN(C)S(=O)(=O)c2cccs2)[C@@H](C)CN([C@@H](C)CO)C(=O)c2cc(NS(=O)(=O)c3cccs3)ccc2O1
Fc1ccc(Nc2nc(N3CCOCC3)nc(N3CCOCC3)n2)cc1
Cc1ccc(S(=O)(=O)N[C@H]2C=C[C@@H](CC(=O)NC3CCCCC3)O[C@@H]2CO)cc1
CC(C)n1nnnc1C1c2ccccc2C(=O)N1Cc1cccc(F)c1 (centres undefined)
C[C@@H]1CCCCO[C@@H](CN(C)C(=O)CCC(F)(F)F)[C@@H](C)CN([C@@H](C)CO)C(=O)c2cc(NC(=O)c3ccccc3)ccc2O1
COc1ccc(C(CNC(=O)C(=O)Nc2ccc3c(c2)OCCO3)N2CCN(C)CC2)cc1 (centres undefined)
COc1ccc(C#Cc2ccc([C@@H]3[C@@H](CO)N4CCCCN(C(=O)Nc5ccc(F)cc5)C[C@@H]34)cc2)cc1
Cc1cc2cc(C#N)c(N3CCOCC3)nc2cc1Cl
